Cav3 T inh: Cav3.2 calcium influx blockers – cell-based, Fluo-4 calcium fluorescence, FDSS, MLSMR library, primary screen | Voltage-dependent T-type calcium channel subunit alpha-1H (Homo sapiens), O95180 | 100,000 tested, 4% active | B-score at 10 µM | AID 449739, 2010 | Cav3.2-expressing cells; stronger effect = lower value;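 active = single-dose well whose peak fluorescence ratio is a statistical outlier from its plate by either plate-standardised score or position-corrected B-score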
PostGolgi yeast: phenotypic screen on post-Golgi transport, primary screen; 98,000 tested, 0.9% active; inhibition, % at 10 µM; post-Golgi transport phenotypic cell assay;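 also: yeast cells grown in 1536-well plates; yeast grown about 18 h at 30C before absorbance read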
PostGolgi ctrl: growth inhibition of yeast control strain, primary screen, counter-screen for post-Golgi transport modulator project | efflux-deficient yeast background strain, growth absorbance A615, 16 h | inhibition, % at 10 µM | 98,000 tested, 5% active | AID 738, 2007
PLAP activator: PLAP enzyme activators, biochemical, luminescence, HTS. activation fold at 20 µM. purified PLAP enzyme, luminescent substrate read-out; stronger effect = higher value. 96,000 tested, 1.2% active. AID 696, 2007; in the data active = activation fold above about 2
Target sequence (P05187 whole entry, looked up): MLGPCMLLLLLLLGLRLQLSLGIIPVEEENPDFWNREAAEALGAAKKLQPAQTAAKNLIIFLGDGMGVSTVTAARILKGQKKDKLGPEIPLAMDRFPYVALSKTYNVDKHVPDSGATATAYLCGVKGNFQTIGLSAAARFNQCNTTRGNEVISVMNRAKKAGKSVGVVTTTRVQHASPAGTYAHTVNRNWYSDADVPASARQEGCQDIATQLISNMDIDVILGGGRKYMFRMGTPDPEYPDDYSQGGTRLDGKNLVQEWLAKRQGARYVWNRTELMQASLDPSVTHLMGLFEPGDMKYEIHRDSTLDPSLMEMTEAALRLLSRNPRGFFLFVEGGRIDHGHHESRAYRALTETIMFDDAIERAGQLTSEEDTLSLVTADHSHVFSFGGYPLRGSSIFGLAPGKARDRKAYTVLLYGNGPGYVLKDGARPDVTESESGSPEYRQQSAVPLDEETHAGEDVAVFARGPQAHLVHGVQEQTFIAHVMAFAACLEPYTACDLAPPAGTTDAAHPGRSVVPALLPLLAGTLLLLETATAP
hDAT+cocaine: changed hDAT dopamine uptake under cocaine IC80, either direction, primary screen, cocaine antagonist project, cell-based, LLC-PK1 hDAT, [14C]-dopamine uptake, MLSMR. B-score at 10 µM. 110,000 tested, 1.3% active. LLC-PK1 hDAT cells, [14C]-dopamine uptake with cocaine IC80; actives deviate in either direction. AID 449768, 2010;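 active = Z score or B-score, a plate-position-corrected score, falls beyond the plate's 99.7% confidence bounds, in either direction; inactive = both scores lie inside the 99.7% bounds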
Hits are given with their value; . = inactive; / = no result shown. Sampled rows, rich in hits. Any-hit rate of the full collection: about 9.6%. Rule as the data show it, unless noted: active = inhibition above about 30%; inactive = the rest.

SMILES	Cav3 T inh	PostGolgi yeast	PostGolgi ctrl	PLAP activator	hDAT+cocaine
O=C1C(Cl)=C(NCC2CCCO2)C(=O)N1C1CCCCC1 (stereo not given)	.	.	41	.	.
Cc1ccc(-c2nc(NC(=O)CSc3nnnn3-c3ccccc3)ns2)cc1	.	.	48	.	.
CC(C)CCn1c(=O)c2ccccc2n2c(CN(C)Cc3ccccc3)nnc12	.	.	.	.	-8.6
CCN1CCN(Cc2nc3c(c(=O)n(C)c(=O)n3C)n2Cc2ccccc2Cl)CC1	.	.	31	.	.
C=CCc1cccc2cc(C(=O)NC)c(=O)oc12	.	.	.	.	.
CCCCC(=O)Nc1ccc(C(=O)OC2CCCCC2)cc1	-4	.	.	.	.
O=C(Nc1ccn(Cc2ccccc2F)n1)c1ccc(COc2ccc(Br)cc2)cc1	-4.6	.	.	.	.
Cc1occc1-c1nnc(SCC(=O)Nc2ccccc2)n1C(C)c1ccccc1 (stereo not given)	-4.27	.	.	.	.
O=C(OCCCCN1C(=O)c2ccccc2C1=O)c1n[nH]c2ccccc12	.	.	.	2	.
CC(C)Cc1nnc(NS(=O)(=O)c2ccc(Cl)cc2)s1	.	.	.	.	.
Cn1c(Oc2ccccc2NCc2cccc(Br)c2)cc(=O)n(C)c1=O	-8.09	.	37.9	.	.
COc1cc(OC)c(C(=O)Nc2ncn[nH]2)cc1OC	.	/	/	/	.
Cc1ccc(NC(=O)Nc2cccs2)cc1	.	.	38	.	.
Cc1nn(Cc2ccccc2)c(C)c1NC(=O)c1cc(-c2cccs2)on1	-4.83	.	.	.	.
COc1ccc(NC(=O)CN(C2CCCCC2)S(C)(=O)=O)cc1OC	.	.	.	.	.
Cc1cccc(C(=O)N2CCN(c3ccc([N+](=O)[O-])c(N4CCOCC4)c3)CC2)c1	3.7	.	.	.	.
CSc1n[nH]c(NCc2cccs2)n1	.	.	.	.	.
COc1ccc(NC(=O)C2CCC(CNc3c(N4CCC(C)CC4)c(=O)c3=O)CC2)cc1OC (stereo not given)	.	.	.	.	.
O=C(Cc1ccccc1)NC(NCCc1ccccc1)C(Cl)(Cl)Cl (stereo not given)	-10	.	.	.	.
C=CCNC(=S)NNC(=O)C(CCCC)CC(C)(C)O (stereo not given)	.	/	/	/	.
Cc1cc(NC(=O)Cn2nnc3sc4c(c3c2=O)CCCC4)no1	.	.	.	.	.
Cc1nc2ccccc2c(=O)n1/N=C/c1cn(-c2ccccc2)nc1-c1cccs1	-4	.	.	.	.
CCOC(=O)CC(=O)CSc1nc2nc(C)cc(C)n2n1	.	.	30	.	.
OCCN1CCOCCN(CCO)CCOCC1	.	.	.	2	.
Cc1c(NC(=O)CSc2nc3ccccc3[nH]2)c(=O)n(-c2ccccc2)n1C	.	.	.	2.2	.
SMILES	Cav3 T inh	PostGolgi yeast	PostGolgi ctrl	PLAP activator	hDAT+cocaine
N#Cc1sc2nc3c(c(-c4cccnc4)c2c1N)CCC3	.	.	.	.	.
COc1cccc(-c2nc(CS(=O)(=O)CC(=O)N3CCc4ccccc4C3)c(C)o2)c1	-4.8	.	.	.	.
CCn1cnc2sc(C(=O)O)c(C)c2c1=O	.	.	.	.	.
O=C1CN(C(=O)c2ccc(Br)o2)C(c2ccc(F)cc2)c2cc(Cl)ccc2N1 (stereo not given)	-6.8	.	31	.	.
COC(=O)c1[nH]c2ccc(F)cc2c1NC(=O)CCN1CCN(C(=O)c2ccco2)CC1	.	.	32	.	.
CC(C)(C)NC(=O)C(c1ccco1)N(C(=O)Cn1nnc(-c2ccc(F)cc2)n1)c1cccc(F)c1 (stereo not given)	/	.	36	/	/
COc1ccc(NC(=O)C2CCN(C(=O)c3ccc(OC)cc3)CC2)cc1	.	.	.	.	.
COc1cc2[nH]c(=O)n(CCCCCC(=O)NCCc3c[nH]c4ccccc34)c(=O)c2cc1OC	.	.	.	.	.
O=C(NCc1ccc2c(c1)OCO2)c1ccc(-n2cnnn2)cc1	.	41.2	.	.	.
O=c1ccccn1Cc1c(F)cccc1Cl	.	.	.	.	.
COCOc1ccc(-c2oc3c(C/C=C(\C)CCC=C(C)C)ccc(O)c3c(=O)c2OCOC)c(OCOC)c1	.	/	/	/	.
CC1CCCN(C(=O)CSc2cnc3ccccc3n2)C1 (stereo not given)	.	.	.	.	.
CCOC(=O)C1CCN(C(=O)CCCCn2c(=O)[nH]c3ccccc3c2=O)CC1	.	.	.	/	.
CCCC(=O)NC(C)c1nc(-c2ccc(C)cc2)no1 (stereo not given)	.	/	/	/	.
CCCN(CCC)C(=O)CC(c1ccccc1)c1cc(Br)ccc1O (stereo not given)	.	.	47	.	.
CCn1c(SCc2ccc(C#N)cc2)nnc1-c1ccc(S(=O)(=O)N2CCCCC2)cc1	.	.	43	.	.
O=C(OC(C(=O)NCc1ccc2c(c1)OCO2)c1ccc(Cl)cc1)c1ccco1 (stereo not given)	.	.	.	.	.
Cc1nn(Cc2ccc(Cl)c(Cl)c2)c(C)c1NC(=O)c1noc2c1CCCCC2	.	.	.	.	.
CCOc1ccc(Cl)cc1S(=O)(=O)n1cnc2cc(C)c(C)cc21	.	.	40	.	.
CCOCCCNC(=O)CS(=O)(=O)Cc1nc(-c2cccc(OC)c2)oc1C	.	.	.	.	.
c1cnc2c(C3NCCc4c3[nH]c3ccccc43)cccc2c1 (stereo not given)	.	/	/	/	.
COc1cccc(Oc2cncnc2-c2ccc(OC)cc2O)c1	-3.86	83.8	56.5	.	.
CC1CCCCN1CCNC(=O)Cn1nc(-c2ccccc2)ccc1=O (stereo not given)	.	39	.	.	.
Cc1cccc2cc(COC(=O)COc3ccccc3)c(=O)[nH]c12	.	.	.	.	.
CC(C)C(=O)Nc1nnc(SCC(=O)NCc2cccs2)s1	/	.	.	.	/
SMILES	Cav3 T inh	PostGolgi yeast	PostGolgi ctrl	PLAP activator	hDAT+cocaine
Cc1ccc(C2CC2C(=O)NNC(=S)Nc2ccc(Cl)cc2)cc1 (stereo not given)	-10	/	/	/	.
COc1ccc(S(=O)(=O)Nc2cc3c4c(oc3c3ccccc23)CCCC4=O)cc1	.	.	45	.	.
COC(=O)c1ccccc1NC(=O)CN(C1CCCCC1)S(C)(=O)=O	.	.	.	.	.
COc1cccc(-n2c(SCC(=O)Nc3nccs3)nnc2-c2ccoc2C)c1	-3.97	/	/	/	.
O=C1CSC(c2ccccc2F)N1CCN1CCCCC1 (stereo not given)	.	.	.	.	.
CCN1CCCC1CNC(=O)c1c(O)c2c([nH]c1=O)CCCC2 (stereo not given)	.	.	.	.	.
COc1ccc(NC(=O)CCn2cccc2)cc1	.	.	.	.	.
CC(=NC1CCCC1)c1c(C)[nH]n(-c2nc3ccccc3s2)c1=O	.	.	.	.	.

Screens: PubChem, several laboratories
